# Reference: article PMC11062922 (Nature Chemical Biology, 2023)
# Read-outs that look alike come from different tables or passages of the source.
# Experiments:
# Set-up in all cases: species or system human, MV4-11 + K-562 + COLO205 + SK-N-BE2 + OVCAR-8
# [1] = test system: ADRBK1; conditions: read-out: apparent Kd, compound concentrations: 100 nM and 1000 nM (sheet 'Samples'), n = 1
# [2] = test system: PIK3C3; conditions: read-out: apparent Kd; compound concentrations: 100 nM and 1000 nM (sheet 'Samples'), CATDS: 0.27683551604583601; n = 1
# [3] = test system: PIK3CB; conditions: read-out: apparent Kd; compound concentrations: 100 nM and 1000 nM (sheet 'Samples'), CATDS: 0.86026286553543596; n = 1
# [4] = test system: AKT1; conditions: read-out: apparent Kd, n = 1
# [5] = test system: AKT2; conditions: read-out: apparent Kd, n = 1
# [6] = test system: CDK16; conditions: read-out: apparent Kd; compound concentrations:100 nM and 1000 nM (sheet 'Samples'); n = 1
# [7] = test system: CDK6; conditions: read-out: apparent Kd; compound concentrations:100 nM and 1000 nM (sheet 'Samples'); n = 1
# [8] = test system: GSK3A; conditions: read-out: apparent Kd; compound concentrations:100 nM and 1000 nM (sheet 'Samples'); n = 1
# [9] = test system: GSK3B; conditions: read-out: apparent Kd; compound concentrations:100 nM and 1000 nM (sheet 'Samples'); n = 1
# [10] = test system: MAP2K1; conditions: read-out: apparent Kd, n = 1
# [11] = test system: MAP2K2; conditions: read-out: apparent Kd; compound concentrations:100 nM and 1000 nM (sheet 'Samples'); n = 1
# [12] = test system: MAP3K1; conditions: read-out: apparent Kd; compound concentrations:100 nM and 1000 nM (sheet 'Samples'); n = 1
# [13] = test system: MYLK3; conditions: read-out: apparent Kd; compound concentrations:100 nM and 1000 nM (sheet 'Samples'); n = 1
# [14] = test system: NLK; conditions: read-out: apparent Kd; compound concentrations:100 nM and 1000 nM (sheet 'Samples'); n = 1
# [15] = test system: NQO1; conditions: read-out: apparent Kd, n = 1
# [16] = test system: STK11; conditions: read-out: apparent Kd; compound concentrations:100 nM and 1000 nM (sheet 'Samples'); n = 1
# [17] = test system: STK26; conditions: read-out: apparent Kd; compound concentrations:100 nM and 1000 nM (sheet 'Samples'); n = 1
# [18] = test system: TGFBR2; conditions: read-out: apparent Kd; compound concentrations:100 nM and 1000 nM (sheet 'Samples'); n = 1
# [19] = test system: AKT3; conditions: read-out: apparent Kd; compound concentrations: 100 nM and 1000 nM (sheet 'Samples'), CATDS: 0.118826721397903; n = 1
# [20] = test system: CDK17; conditions: read-out: apparent Kd; compound concentrations: 100 nM and 1000 nM (sheet 'Samples'), CATDS: 8.1529480800730997E-2; n = 1
# [21] = test system: CDK9; conditions: read-out: apparent Kd; compound concentrations: 100 nM and 1000 nM (sheet 'Samples'), CATDS: 7.5399196753672404E-2; n = 1
# [22] = test system: CSNK1A1; conditions: read-out: apparent Kd; compound concentrations: 100 nM and 1000 nM (sheet 'Samples'), CATDS: 8.2829529423840004E-2; n = 1
# [23] = test system: HCK; conditions: read-out: apparent Kd; compound concentrations: 100 nM and 1000 nM (sheet 'Samples'), CATDS: 0.17397087448623899; n = 1
# [24] = test system: ILK; conditions: read-out: apparent Kd; compound concentrations: 100 nM and 1000 nM (sheet 'Samples'), CATDS: 8.7046948596417206E-2; n = 1
# [25] = test system: RIPK3; conditions: read-out: apparent Kd; compound concentrations: 100 nM and 1000 nM (sheet 'Samples'), CATDS: 8.3707794531398802E-2; n = 1
# [26] = test system: TP53RK; conditions: read-out: apparent Kd, compound concentrations: 100 nM and 1000 nM (sheet 'Samples'), n = 1
# [27] = test system: AGK; conditions: read-out: apparent Kd; compound concentrations: 100 nM and 1000 nM (sheet 'Samples'), CATDS: 0.48685778986675599; n = 1
# [28] = test system: MAPK9; conditions: read-out: apparent Kd; compound concentrations: 100 nM and 1000 nM (sheet 'Samples'), CATDS: 0.30035248026311001; n = 1
# [29] = test system: PRKACG; conditions: read-out: apparent Kd; compound concentrations: 100 nM and 1000 nM (sheet 'Samples'), CATDS: 0.40146810270516797; n = 1
# [30] = compound concentrations:100 nM and 1000 nM (sheet 'Samples')
structure (smiles),measurement,setting,value
Cc1cccc(Cn2ccn3c(=O)cc(N4CCOCC4)nc23)c1 [GSK2297542A],potency estimated from few doses,[1]; CATDS: 0.236668950824271,1590 nM
same,potency estimated from few doses,[2],886 nM
same,potency estimated from few doses,[3],48.3 nM
O=C(Nc1n[nH]c2nc(-c3cccc(O)c3)ccc12)C1CC1 [SB-711805],potency estimated from few doses,[4]; [30],1900 nM
same,potency estimated from few doses,[5]; [30],2070 nM
same,potency estimated from few doses,[6],2150 nM
same,potency estimated from few doses,[7],1880 nM
same,potency estimated from few doses,[8],147 nM
same,potency estimated from few doses,[9],223 nM
same,potency estimated from few doses,[10]; [30],2170 nM
same,potency estimated from few doses,[11],2290 nM
same,potency estimated from few doses,[12],1840 nM
same,potency estimated from few doses,[13],1310 nM
same,potency estimated from few doses,[14],1150 nM
same,potency estimated from few doses,[15]; [30],1330 nM
same,potency estimated from few doses,[16],2400 nM
same,potency estimated from few doses,[17],2270 nM
same,potency estimated from few doses,[18],644 nM
Cl.N#CCc1ccc(Nc2nccc(Nc3ccc(Oc4ccccc4)cc3)n2)cc1 [GW639905A],potency estimated from few doses,"[5]; compound concentrations: 100 nM and 1000 nM (sheet 'Samples'), CATDS: 8.2827110731653497E-2",1920 nM
same,potency estimated from few doses,[19],954 nM
same,potency estimated from few doses,[20],1990 nM
same,potency estimated from few doses,[21],2420 nM
same,potency estimated from few doses,[22],1920 nM
same,potency estimated from few doses,[23],532 nM
same,potency estimated from few doses,[24],1720 nM
same,potency estimated from few doses,"[10]; compound concentrations: 100 nM and 1000 nM (sheet 'Samples'), CATDS: 8.98649962952279E-2",1610 nM
same,potency estimated from few doses,"[15]; compound concentrations: 100 nM and 1000 nM (sheet 'Samples'), CATDS: 9.3069785012321701E-2",1500 nM
same,potency estimated from few doses,[25],1880 nM
same,potency estimated from few doses,[26]; CATDS: 8.4353152889517405E-2,1850 nM
COC[C@@H](C)N[C@H]1CC[C@H](Nc2cc(-c3cccc(NCC4(C#N)CCOCC4)n3)c(Cl)cn2)CC1 [NVP-2],potency estimated from few doses,[27],2370 nM
same,potency estimated from few doses,[26]; CATDS: 0.51387141429952199,2130 nM
COC(=O)c1c(-c2ccccc2)c2cc(OC)ccc2c(=O)n1Cc1ccccc1 [TPKI-97],potency estimated from few doses,[1]; CATDS: 0.31449304008803602,1400 nM
same,potency estimated from few doses,[28],1550 nM
same,potency estimated from few doses,[29],872 nM
Cn1cc(C2=C(c3cn(-c4ccccc4)c4ccccc34)C(=O)NC2=O)c2ccccc21 [RO0318564-000],potency estimated from few doses,"[4]; compound concentrations: 100 nM and 1000 nM (sheet 'Samples'), CATDS: 1",2080 nM
